{
  "source": "PubChem BioAssay AID2061321",
  "about": "(National Center for Advancing Translational Sciences (NCATS), 2025)",
  "note": "Inconclusive results are not listed. Activity calls are given as the source filed them. The call rests on the fitted dose curve; in most records, active means well fitted inhibition curve with a large enough effect; inconclusive means small, poorly fitted or top-dose-only effect; inactive means flat fitted curve, though single readings scatter. Non-standard residues stand in square brackets, D forms with d. Residues, ends and D or L forms follow the SMILES beside them. Dolaproine = CO[C@@H]([C@@H]1CCCN1)[C@@H](C)C(=O)O; Dil = CC[C@H](C)[C@H](NC)[C@@H](CC(=O)O)OC; NMeV = CN[C@H](C(=O)O)C(C)C",
  "data": [
    {"assay": "Identification of antibody-drug conjugate (ADC) payloads which are substrates of ATP-binding cassette drug efflux transporters: ABCG2-H460 cell line", "conditions": "H460 MX20 (ABCG2) viability, CellTiter-Glo, 48 h", "source_text": "Antibody-drug conjugates (ADCs) feature an antibody recognizing a specific protein joined to a potent toxic payload. Numerous antibody-drug conjugates have received FDA approval; however, clinical resistance arises. Resistance mechanisms include decreased expression or mutation of the antibody target, impaired payload release, or increased expression of ATP-binding cassette (ABC) efflux transporters associated with multidrug resistance. We therefore sought to characterize the interaction of ABC multidrug transporters with ADC payloads. We performed a high-throughput screen with 27 common ADC payloads using cells lines expressing ABC transporters P-glycoprotein (P-gp, encoded by ABCB1) or ABCG2 (encoded by ABCG2). Confirmatory assays were also performed using cells transfected to express P-gp, ABCG2, or MRP1 (encoded by ABCC1). Several commonly used ADC payloads were substrates of P-gp, including calicheamicin gamma1, monomethyl auristatin E, DM1, and DM4. All the pyrrolobenzodiazepines tested - SJG136, SGD-1882, SG2057, and SG3199 - were substrates of P-gp, ABCG2, and MRP1. […] These findings highlight the risk of transporter-mediated resistance with certain ADC payloads and underscore the importance of selecting payloads that evade ABC transporter recognition in future ADC development.\nHEK-293 cells were transfected with empty vector (pcDNA) or vector containing the human ABCB1 (MDR-19), ABCG2 (R-5), or ABCC1 gene (MRP1) and were maintained in EMEM with 2 mg/mL G418 added to maintain transporter expression. The HeLa derivative KB-3-1 and the P-gp overexpressing KB-8-5-11 subline were maintained in DMEM; KB-8-5-11 additionally received 100 ng/mL colchicine. H460 parental cells were obtained from the Division of Cancer Treatment and Diagnosis Tumor Repository, National Cancer Institute at Frederick, MD and were cultured in RPMI. The ABCG2 expressing subline H460 MX20 was generated by selecting H460 cells in 20 nM mitoxantrone. Media in all cases was supplemented with 10% FBS and 1% penicillin-streptomycin. We explored 27 common ADC payloads, in two orthogonal, paired cell line sets-a drug selected and transfected set for each transporter--to identify substrates of the ABC transporters P-gp and ABCG2. Compounds were sourced from Levena Biopharma (San Diego, CA), Selleck Chem (Houston, TX), ChemieTek (Indianapolis, IN), or Microsource Discovery Systems (Gaylordsville, CT). Screening was performed as previously described. Briefly, cells were plated at a density of 500 cells/well in 1536 well plates with compounds added using a 1536-head pin tool (Kalypsys, San Diego CA). Cells were incubated with cytotoxic drugs and processed with CellTiter Glo reagent (Promega, Madison, WI) to determine viability after 48 hours. P-gp substrates were identified by comparing compound activity between paired sets of low-expressing (sensitive) and over-expressing (resistant) cell lines.", "values": [
      {"smiles": "CC(C)(C)OC(=O)Nc1ccc2[nH]c(C(=O)N3C[C@@H](CCl)c4c3cc(O)c3ccccc43)cc2c1", "Potency": "2.1 nM (active)"},
      {"smiles": "CC[C@]1(O)CC2CN(CCc3c([nH]c4ccccc34)[C@@](C(=O)OC)(c3cc4c(cc3OC)N(C)[C@H]3[C@@](O)(C(=O)OC)[C@H](OC(C)=O)[C@]5(CC)C=CCN6CC[C@]43[C@@H]65)C2)C1", "note": "(stereo partly specified)", "Potency": "533 nM (active)"},
      {"smiles": "COC(=O)c1cc2c3c(cc(O)c2[nH]1)N(C(=O)c1cc2cc(OC)c(OC)c(OC)c2[nH]1)CC3CCl", "note": "(stereo unspecified)", "Potency": "0.4 nM (active)"},
      {"smiles": "CCc1c2c(nc3ccc(O)cc13)-c1cc3c(c(=O)n1C2)COC(=O)[C@]3(O)CC", "Potency": "11.9 nM (active)"},
      {"smiles": "COc1cccc2c1C(=O)c1c(O)c3c(c(O)c1C2=O)C[C@@](O)(C(=O)CO)C[C@@H]3O[C@H]1C[C@H](N)[C@H](O)[C@H](C)O1", "Potency": "377 nM (active)"},
      {"smiles": "CCN(C(C)=O)[C@H]1CO[C@@H](O[C@H]2[C@H](O[C@H]3C#C/C=C\\C#C[C@]4(O)CC(=O)C(NC(=O)OC)=C3/C4=C\\CSSSC)O[C@H](C)[C@@H](NO[C@H]3C[C@H](O)[C@H](SC(=O)c4c(C)c(I)c(O[C@@H]5O[C@@H](C)[C@H](O)[C@@H](OC)[C@H]5O)c(OC)c4OC)[C@@H](C)O3)[C@@H]2O)C[C@@H]1OC", "Potency": "7.5 nM (active)"},
      {"smiles": "COc1cccc2c1C(=O)c1c(O)c3c(c(O)c1C2=O)C[C@@](O)(C(=O)CO)C[C@@H]3O[C@H]1C[C@H]2[C@H](O[C@@H]3[C@@H](OC)OCCN32)[C@H](C)O1", "Potency": "0.0598 nM (active)"},
      {"smiles": "CN(C)CCOc1ccc2[nH]c(C(=O)N3C[C@@H](CCl)c4c3cc(O)c3ccccc43)cc2c1", "Potency": "0.2 nM (active)"},
      {"smiles": "COc1cc2cc(c1Cl)N(C)C(=O)C[C@H](O)[C@]1(C)O[C@H]1[C@H](C)C1C[C@@](O)(NC(=O)O1)[C@H](OC)/C=C/C=C(\\C)C2", "Potency": "4750 nM (active)"},
      {"smiles": "CC[C@H](C)[C@@H]([C@@H](CC(=O)N1CCC[C@H]1[C@H](OC)[C@@H](C)C(=O)N[C@@H](Cc1ccccc1)C(=O)O)OC)N(C)C(=O)[C@@H](NC(=O)[C@@H](NC)C(C)C)C(C)C", "note": "(H-[NMeV]V[Dil][Dolaproine]F-OH)", "Potency": "5330 nM (active)"},
      {"smiles": "CCN[C@H]1CO[C@@H](O[C@H]2[C@H](O[C@H]3C#C/C=C\\C#C[C@]4(O)CC(=O)C(NC(=O)OC)=C3/C4=C\\CSSSC)O[C@H](C)[C@@H](NO[C@H]3C[C@H](O)[C@H](SC(=O)c4c(C)c(I)c(O[C@@H]5O[C@@H](C)[C@H](O)[C@@H](OC)[C@H]5O)c(OC)c4OC)[C@@H](C)O3)[C@@H]2O)C[C@@H]1OC", "Potency": "1.1 nM (active)"}
    ]}
  ]
}
